The values that follow come from PubChem BioAssay AID651784 (National Center for Advancing Translational Sciences (NCATS), 2012).

Molecules are shown by their SMILES. Results filed as inconclusive are left out. Activity calls are given as the source filed them. Calls follow the shape of the dose curve; as a rule, active = well fitted inhibition curve with a large enough effect; inconclusive = small, poorly fitted or top-dose-only effect; inactive = no such curve, though single readings can be large or run the other way.
Potency is read from the fitted curve at half-maximal effect.

This assay is described as follows: Acumen qHTS Assay for Inhibitors of the mTORC1 Signaling Pathway in MEF (Tsc2-/-, p53-/-) Cells: Hit Validation.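 Also: phospho-rpS6 Ser235/236 immunofluorescence normalized to propidium iodide cell count; nearly all actives have a fitted effect of over 65% in size.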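 As to activity change, negative = inhibition: cells exposed to compound for 24 hours; plate controls were DMSO for no effect and 7.5 nM rapamycin control for full effect.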 To be noted: Acumen imaging; activity change, negative = inhibition: at 37.3 µM (top of the series). On the technique in general: qHTS replaces the single test concentration by a dilution series.
On to `Cc1cccc(N(C)S(=O)(=O)c2ccc(-c3cc(C)no3)s2)c1`, for which the activity change, negative = inhibition was -13.9%.

For the compound `CCc1nn(CC(=O)NCc2ccccc2Cl)c(=O)c2cccn12`, the activity change, negative = inhibition turned out to be 3.65%.

On to `O=C(COc1ccc(F)cc1)Nc1ccc(Cl)c(-c2nc3ccccc3[nH]2)c1`, for which the activity change, negative = inhibition is -4.39%.

Turning to `CCOC(=O)Cn1c(=O)c2c(nc(N3CCOCC3)n2Cc2ccccc2)n(C)c1=O`, the Potency is 2.93 µM (active).

For the compound `COc1ccc(Cl)cc1NC(=O)CCCS(=O)(=O)c1nc(-c2ccc(OC)c(OC)c2)cc(C(F)(F)F)n1`, the Potency is 10.4 µM (active).

With `COc1ccc(N2CCN(C(=O)C(C)n3nc(C)c4sc5ccccc5c4c3=O)CC2)cc1` (stereo not given), the activity change, negative = inhibition was 1.14%.

`CCOC(=O)C(Cc1c[nH]c2ccccc12)NC(=O)COc1ccc(Cl)cc1` (stereo not given): the activity change, negative = inhibition is -4.4%.

For `Cc1ccc(OCC(O)Cn2c(=N)n(CCN3CCCCC3)c3ccccc32)cc1` (stereo not given), the Potency was 10.4 µM (active).

Consider `CCOc1ccc(Nc2nc(N)c(C(=O)c3ccccc3Cl)s2)cc1`, for which the activity change, negative = inhibition is -95%.

In the case of `CC(C)CCNC(=O)Nc1ccc2c(c1)N(C)C(=O)c1ccccc1S2`, the activity change, negative = inhibition is -8.55%.

Turning to `COc1cc(-c2ccno2)ccc1S(=O)(=O)N1CCN(c2cc(C)ccc2C)CC1`, the activity change, negative = inhibition was -45.4%.

For the compound `COc1ccc2c(c1)CCc1c(C(=O)Nc3c(C)nn(Cc4ccc(Cl)cc4)c3C)noc1-2`, the activity change, negative = inhibition was -75.9%.

As for `CCS(=O)(=O)c1ncc(Cl)c(C(=O)N(Cc2ccccc2)Cc2ccco2)n1`, the Potency is 5.21 µM (active).

Regarding `CN(c1ccccc1)S(=O)(=O)c1ccc(NC(=O)c2nc(S(C)(=O)=O)ncc2Cl)cc1`, the Potency was 1.47 µM (active).

Regarding `CCOC(=O)c1ccc(N2C(=O)c3n[nH]c(C)c3C2c2cccc(Br)c2)cc1` (stereo not given), the activity change, negative = inhibition was determined as 4.8%.
